# Measurements: the supplement of paper PMC4022240
# ± gives the standard deviation.
# T1: HaloTag-ATRX ADD domain (163-292)
# T1 chain: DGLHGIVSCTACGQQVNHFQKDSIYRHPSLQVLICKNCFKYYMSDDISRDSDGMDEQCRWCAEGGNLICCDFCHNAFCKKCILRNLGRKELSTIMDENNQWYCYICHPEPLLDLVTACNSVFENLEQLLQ
# B1: H2A 1-13 Sph G Rme G K Q G G K A R A K (peptide)
# chain: SGRGKQGGKARAK
# B2: H2A 1-13 S G R G Kac Q G G Kac A R A K (peptide)
# chain: SGRGKQGGKARAK
# B3: H2A 1-13 Sph G Rme2s G K Q G G K A R A K (peptide)
# chain: SGRGKQGGKARAK
# B4: H2A 1-13 S G Rme2a G K Q G G K A R A K (peptide)
# chain: SGRGKQGGKARAK
# B5: H2A 1-13 Sph G Rcit G K Q G G K A R A K (peptide)
# chain: SGRGKQGGKARAK
# B6: H2A 1-13 S G R G K Q G G K A R A K (peptide)
# chain: SGRGKQGGKARAK
# B7: H2A 1-13 Sph G R G Kac Q G G Kac A R A K (peptide)
# chain: SGRGKQGGKARAK
# B8: H2A 1-13 S G R G K Q G G Kac A R A K (peptide)
# chain: SGRGKQGGKARAK
# B9: H2A 1-13 Sph G Rme2a G K Q G G K A R A K (peptide)
# chain: SGRGKQGGKARAK
# B10: H2A 1-13 S G R G Kac Q G G K A R A K (peptide)
# chain: SGRGKQGGKARAK
# What was measured:
# Assay in all cases: peptide microarray binding signal (635 nm), min-max normalized on array (fraction of array maximum); higher = stronger binding
# Conditions in all cases: peptide region: H2A 1-13
# [1] = target: T1, HaloTag-ATRX ADD domain (163-292)
# Method: (§1)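 Histone 13-mer peptides were synthesized as cellulose conjugates with a C-terminal 20-atom PEG linker and printed in triplicate on nitrocellulose. The sequence given is the unmodified backbone; PTMs (Kme1/2/3, Kac, Sph/Tph, Rme/Rme2a/Rme2s, Rcit) are listed in the label and the 'peptide modifications' condition. Slides were probed at 4 °C for 1 h with biotin-labelled (HQ)5-HaloTag reader fusions (ATRX-ADD, ING2-PHD) then streptavidin-Alexa647, or with rabbit histone antibodies then anti-rabbit Alexa647. The mean 635 nm signal of the triplicate spots was scaled 0-1 between the lowest and highest values on each array.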
# [2] = target: HaloTag-ING2 PHD (mouse Ing2 200-280)
# Method: as §1
# [3] = target: anti-H3K4me3 antibody ab8580
# Method: as §1
# [4] = target: anti-H3K9me3 antibody ab8898
# Method: as §1
# [5] = peptide modifications: H2AS1ph H2AR3me1, binder concentration: 1:2,000 dilution
# [6] = peptide modifications: H2AS1ph H2AR3me1, binder concentration: 1:10,000 dilution
# [7] = peptide modifications: H2AK5ac H2AK9ac, binder concentration: 1:2,000 dilution
# [8] = peptide modifications: H2AK5ac H2AK9ac, binder concentration: 1:10,000 dilution
# [9] = peptide modifications: H2AS1ph H2AR3me2s, binder concentration: 1:2,000 dilution
# [10] = peptide modifications: H2AS1ph H2AR3me2s, binder concentration: 1:10,000 dilution
# [11] = peptide modifications: H2AR3me2a, binder concentration: 1:2,000 dilution
# [12] = peptide modifications: H2AR3me2a, binder concentration: 1:10,000 dilution
# [13] = peptide modifications: H2AS1ph H2AR3cit, binder concentration: 1:2,000 dilution
# [14] = peptide modifications: H2AS1ph H2AR3cit, binder concentration: 1:10,000 dilution
# [15] = binder concentration: 1:2,000 dilution
# [16] = binder concentration: 1:10,000 dilution
# [17] = peptide modifications: H2AS1ph H2AK5ac H2AK9ac, binder concentration: 1:2,000 dilution
# [18] = peptide modifications: H2AS1ph H2AK5ac H2AK9ac, binder concentration: 1:10,000 dilution
# [19] = peptide modifications: H2AK9ac, binder concentration: 1:2,000 dilution
# [20] = peptide modifications: H2AK9ac, binder concentration: 1:10,000 dilution
# [21] = peptide modifications: H2AS1ph H2AR3me2a, binder concentration: 1:2,000 dilution
# [22] = peptide modifications: H2AS1ph H2AR3me2a, binder concentration: 1:10,000 dilution
# [23] = peptide modifications: H2AK5ac, binder concentration: 1:2,000 dilution
# [24] = peptide modifications: H2AK5ac, binder concentration: 1:10,000 dilution
binder,measurement,setting,value
B1,peptide microarray binding signal,"[1]; peptide modifications: H2AS1ph H2AR3me1, binder concentration: 50 nM",0.0036 ± 0.00033
same,peptide microarray binding signal,"[1]; peptide modifications: H2AS1ph H2AR3me1, binder concentration: 500 nM",0.00495 ± 6.5e-05
same,peptide microarray binding signal,"[2]; peptide modifications: H2AS1ph H2AR3me1, binder concentration: 10 nM",0.00346 ± 0.00011
same,peptide microarray binding signal,"[2]; peptide modifications: H2AS1ph H2AR3me1, binder concentration: 100 nM",0.00446 ± 0.00061
same,peptide microarray binding signal,[3]; [5],0.000566 ± 1.9e-05
same,peptide microarray binding signal,[3]; [6],0.000799 ± 8.3e-06
same,peptide microarray binding signal,[4]; [5],0.000287 ± 2.9e-06
same,peptide microarray binding signal,[4]; [6],0.000807 ± 1.5e-05
B2,peptide microarray binding signal,"[1]; peptide modifications: H2AK5ac H2AK9ac, binder concentration: 50 nM",0.00382 ± 4.6e-05
same,peptide microarray binding signal,"[1]; peptide modifications: H2AK5ac H2AK9ac, binder concentration: 500 nM",0.00743 ± 0.00068
same,peptide microarray binding signal,"[2]; peptide modifications: H2AK5ac H2AK9ac, binder concentration: 10 nM",0.00281 ± 0.00011
same,peptide microarray binding signal,"[2]; peptide modifications: H2AK5ac H2AK9ac, binder concentration: 100 nM",0.00815 ± 0.00019
same,peptide microarray binding signal,[3]; [7],0.00109 ± 0.00019
same,peptide microarray binding signal,[3]; [8],0.000571
same,peptide microarray binding signal,[4]; [7],0.000227 ± 4.1e-06
same,peptide microarray binding signal,[4]; [8],0.000519 ± 5.6e-06
B3,peptide microarray binding signal,"[1]; peptide modifications: H2AS1ph H2AR3me2s, binder concentration: 50 nM",0.00357 ± 5.8e-05
same,peptide microarray binding signal,"[1]; peptide modifications: H2AS1ph H2AR3me2s, binder concentration: 500 nM",0.00752 ± 0.00025
same,peptide microarray binding signal,"[2]; peptide modifications: H2AS1ph H2AR3me2s, binder concentration: 10 nM",0.00257 ± 5e-05
same,peptide microarray binding signal,"[2]; peptide modifications: H2AS1ph H2AR3me2s, binder concentration: 100 nM",0.00482 ± 0.0003
same,peptide microarray binding signal,[3]; [9],0.000378 ± 3.9e-06
same,peptide microarray binding signal,[3]; [10],0.000571
same,peptide microarray binding signal,[4]; [9],0.000317 ± 9.6e-06
same,peptide microarray binding signal,[4]; [10],0.000577 ± 6.2e-06
B4,peptide microarray binding signal,"[1]; peptide modifications: H2AR3me2a, binder concentration: 50 nM",0.005172 ± 5e-05
same,peptide microarray binding signal,"[1]; peptide modifications: H2AR3me2a, binder concentration: 500 nM",0.0126 ± 0.00024
same,peptide microarray binding signal,"[2]; peptide modifications: H2AR3me2a, binder concentration: 10 nM",0.00382 ± 0.0003
same,peptide microarray binding signal,"[2]; peptide modifications: H2AR3me2a, binder concentration: 100 nM",0.0113 ± 0.00033
same,peptide microarray binding signal,[3]; [11],0.00119 ± 9.3e-05
same,peptide microarray binding signal,[3]; [12],0.00143 ± 2.4e-05
same,peptide microarray binding signal,[4]; [11],0.000483 ± 1.2e-05
same,peptide microarray binding signal,[4]; [12],0.00075 ± 7.9e-06
B5,peptide microarray binding signal,"[1]; peptide modifications: H2AS1ph H2AR3cit, binder concentration: 50 nM",0.00392 ± 8.1e-05
same,peptide microarray binding signal,"[1]; peptide modifications: H2AS1ph H2AR3cit, binder concentration: 500 nM",0.00486 ± 5.6e-05
same,peptide microarray binding signal,"[2]; peptide modifications: H2AS1ph H2AR3cit, binder concentration: 10 nM",0.00167 ± 3e-05
same,peptide microarray binding signal,"[2]; peptide modifications: H2AS1ph H2AR3cit, binder concentration: 100 nM",0.00283 ± 0.0002
same,peptide microarray binding signal,[3]; [13],0.000472 ± 2.6e-05
same,peptide microarray binding signal,[3]; [14],0.000514 ± 1.1e-05
same,peptide microarray binding signal,[4]; [13],0.000272 ± 4.9e-06
same,peptide microarray binding signal,[4]; [14],0.000692 ± 7.3e-06
B6,peptide microarray binding signal,[1]; binder concentration: 50 nM,0.00364 ± 0.00013
same,peptide microarray binding signal,[1]; binder concentration: 500 nM,0.00819 ± 0.00076
same,peptide microarray binding signal,[2]; binder concentration: 10 nM,0.00298 ± 3.3e-05
same,peptide microarray binding signal,[2]; binder concentration: 100 nM,0.00446 ± 7.4e-05
same,peptide microarray binding signal,[3]; [15],0.00034 ± 6.1e-06
same,peptide microarray binding signal,[3]; [16],0.000571 ± 1.1e-05
same,peptide microarray binding signal,[4]; [15],0.000242 ± 6.7e-06
same,peptide microarray binding signal,[4]; [16],0.000404 ± 4.4e-06
B7,peptide microarray binding signal,"[1]; peptide modifications: H2AS1ph H2AK5ac H2AK9ac, binder concentration: 50 nM",0.00408 ± 0.00018
same,peptide microarray binding signal,"[1]; peptide modifications: H2AS1ph H2AK5ac H2AK9ac, binder concentration: 500 nM",0.00738 ± 0.00011
same,peptide microarray binding signal,"[2]; peptide modifications: H2AS1ph H2AK5ac H2AK9ac, binder concentration: 10 nM",0.00257 ± 5e-05
same,peptide microarray binding signal,"[2]; peptide modifications: H2AS1ph H2AK5ac H2AK9ac, binder concentration: 100 nM",0.00687 ± 0.00064
same,peptide microarray binding signal,[3]; [17],0.000321 ± 6.7e-06
same,peptide microarray binding signal,[3]; [18],0.000399
same,peptide microarray binding signal,[4]; [17],0.000272 ± 4.9e-06
same,peptide microarray binding signal,[4]; [18],0.000577 ± 6.2e-06
B8,peptide microarray binding signal,"[1]; peptide modifications: H2AK9ac, binder concentration: 50 nM",0.00348 ± 0.0001
same,peptide microarray binding signal,"[1]; peptide modifications: H2AK9ac, binder concentration: 500 nM",0.00619 ± 0.00024
same,peptide microarray binding signal,"[2]; peptide modifications: H2AK9ac, binder concentration: 10 nM",0.00251 ± 0.00014
same,peptide microarray binding signal,"[2]; peptide modifications: H2AK9ac, binder concentration: 100 nM",0.00638 ± 0.00045
same,peptide microarray binding signal,[3]; [19],0.000547 ± 2.3e-05
same,peptide microarray binding signal,[3]; [20],0.000399
same,peptide microarray binding signal,[4]; [19],0.000227
same,peptide microarray binding signal,[4]; [20],0.00075 ± 1.6e-05
B9,peptide microarray binding signal,"[1]; peptide modifications: H2AS1ph H2AR3me2a, binder concentration: 50 nM",0.00235 ± 9e-05
same,peptide microarray binding signal,"[1]; peptide modifications: H2AS1ph H2AR3me2a, binder concentration: 500 nM",0.00381 ± 0.00015
same,peptide microarray binding signal,"[2]; peptide modifications: H2AS1ph H2AR3me2a, binder concentration: 10 nM",0.003223 ± 1.8e-05
same,peptide microarray binding signal,"[2]; peptide modifications: H2AS1ph H2AR3me2a, binder concentration: 100 nM",0.00206 ± 4.1e-05
same,peptide microarray binding signal,[3]; [21],0.000472 ± 1.2e-05
same,peptide microarray binding signal,[3]; [22],0.000685 ± 7.2e-06
same,peptide microarray binding signal,[4]; [21],0.000332 ± 3.4e-06
same,peptide microarray binding signal,[4]; [22],0.000577 ± 6.2e-06
B10,peptide microarray binding signal,"[1]; peptide modifications: H2AK5ac, binder concentration: 50 nM",0.00288 ± 4.3e-05
same,peptide microarray binding signal,"[1]; peptide modifications: H2AK5ac, binder concentration: 500 nM",0.0061 ± 0.00049
same,peptide microarray binding signal,"[2]; peptide modifications: H2AK5ac, binder concentration: 10 nM",0.00239 ± 2.4e-05
same,peptide microarray binding signal,"[2]; peptide modifications: H2AK5ac, binder concentration: 100 nM",0.005528 ± 4.3e-05
same,peptide microarray binding signal,[3]; [23],0.000378 ± 1e-05
same,peptide microarray binding signal,[3]; [24],0.000399
same,peptide microarray binding signal,[4]; [23],0.000227 ± 4.1e-06
same,peptide microarray binding signal,[4]; [24],0.000577 ± 6.2e-06
